The test system of one experiment is Staphylococcus aureus. To be noted: Concentration 32 ug.mL-1;; ASSAY_TEST Inhibition of Bacterial Growth; detection method Absorption (OD600); MEDIA CAMHB; plate type 384well; NBS; CORNING #3640; time 18 hr.
A further experiment deals with Escherichia coli. To be noted: Concentration 32 ug.mL-1;; ASSAY_TEST Inhibition of Bacterial Growth; detection method Absorption (OD600); MEDIA CAMHB; plate type 384well; NBS; CORNING #3640; time 18 hr.

SMILES strings stand for the structures. Entries with a potency or affinity are not part of this list.

Our source for the Inhibition values is ChEMBL document CHEMBL4513146, “CO-ADD screening of Karazin Kharkiv National University (Ukraine) compounds”.

In the case of `Cc1ccc(Cl)cc1NC(=O)CSc1nnc2ccc(C(=O)Nc3cccc(F)c3)cn12`, the Inhibition (usually the change of the read-out against control, counted positive when it falls) in the experiment with Staphylococcus aureus was determined as 14.11%; in the experiment on Escherichia coli, 0.94%.

Regarding `Cc1ccc(NC(=O)CSc2nnc3ccc(C(=O)Nc4cccc(F)c4)cn23)cc1F`, the Inhibition in the experiment with Staphylococcus aureus is recorded as 14.43%; in the experiment on Escherichia coli, 0.35%.

Regarding `O=C(CSc1nnc2c3cc(-c4ccc(F)cc4)nn3ccn12)NCc1ccccc1`, the results for the Inhibition in the experiment with Staphylococcus aureus and in the experiment with Escherichia coli were -2.17% and -6.24%, respectively.

In the case of `O=C(Cn1nc2c3cc(-c4ccc(Cl)cc4)nn3ccn2c1=O)N1CCN(c2ccccc2)CC1`, the Inhibition in the experiment on Staphylococcus aureus is 8.68%; in the experiment on Escherichia coli it was -1.74%.

Consider `Cc1nnc2ccc(S(=O)(=O)N(Cc3ccccc3F)c3cccc(Cl)c3)cn12`, for which the Inhibition is listed as 2.13% in the experiment on Staphylococcus aureus and -7.6% with Escherichia coli.

For the compound `N#Cc1cccc(NC(=O)CSc2nnc3c4cc(-c5ccc(F)cc5)nn4ccn23)c1`, the figures for the Inhibition in the experiment on Staphylococcus aureus and with Escherichia coli were 11.69% and -2.69%, respectively.

In the case of `CCc1ccc(N(Cc2ccc(C)cc2)S(=O)(=O)c2cccn3c(C)nnc23)cc1`, the Inhibition amounted to 16.56% in the experiment with Staphylococcus aureus and 0.51% with Escherichia coli.

As for `CCOc1ccc(-n2ccn3c(SCC(=O)Nc4ccc(F)cc4F)nnc3c2=O)cc1`, the Inhibition in the experiment on Staphylococcus aureus turned out to be 5.96%; with Escherichia coli, 2.93%.

Take `Cc1ccc(NC(=O)Cn2nc3ccc(SC(C)C)nn3c2=O)cc1F`: the Inhibition was -3.37% in the experiment on Staphylococcus aureus and -1.63% in the experiment with Escherichia coli.

Regarding `Cc1cc(C)c(NC(=O)Cn2nc3c(N4CCCC(C)C4)nccn3c2=O)c(C)c1` (centres undefined), the Inhibition in the experiment on Staphylococcus aureus is -1.28%; in the experiment with Escherichia coli, -2.83%.

With `Cc1ccc(NC(=O)Cn2nc3ccc(SC(C)(C)C)nn3c2=O)cc1Cl`, the figures for the Inhibition in the experiment on Staphylococcus aureus and with Escherichia coli were 3.27% and -0.69%, respectively.

As for `Cc1ccc(NC(=O)Cn2nc3c(N4CC(C)CC(C)C4)nccn3c2=O)c(F)c1` (centres undefined), the results for the Inhibition in the experiment with Staphylococcus aureus and with Escherichia coli were 10.72% and 1.48%, respectively.

Take `COc1ccc(CNC(=O)CSc2nnc3c4cc(-c5ccccc5)nn4ccn23)cc1`: the Inhibition in the experiment on Staphylococcus aureus was determined as 9.71%; in the experiment with Escherichia coli, 1.16%.

For `COc1cccc(CNC(=O)CSc2nnc3ccc(C(=O)Nc4cccc(F)c4)cn23)c1`, the Inhibition in the experiment with Staphylococcus aureus is reported as 9.49%; in the experiment on Escherichia coli, -5.27%.

As for `COc1cccc(CNC(=O)CSc2nnc3c(=O)n(-c4cccc(OC)c4)ccn23)c1`, the Inhibition with Staphylococcus aureus was found to be 1.1%; in the experiment on Escherichia coli it was 0.96%.

As for `CCCCOc1ccc(-c2cc3c4nnc(SCC(=O)Nc5ccccc5F)n4ccn3n2)cc1`, the Inhibition in the experiment with Staphylococcus aureus was -0.1%; in the experiment with Escherichia coli, -3.53%.

Take `CCOc1ccc(C(=O)CSc2nnc3c(=O)n(-c4cccc(OC)c4)ccn23)cc1`: the figures for the Inhibition in the experiment on Staphylococcus aureus and in the experiment with Escherichia coli were 5.74% and -13.86%, respectively.

Regarding `Cc1cc(C)cc(Nc2nc(C)cc3nn(CC(=O)Nc4cc(F)ccc4F)c(=O)n23)c1`, the results for the Inhibition with Staphylococcus aureus and in the experiment on Escherichia coli were 10.55% and 0.49%, respectively.

`CSc1cccc(NC(=O)Cn2nc3ccc(-c4ccc(C)c(C)c4)nn3c2=O)c1`: the Inhibition with Staphylococcus aureus is given as -11.35%; in the experiment with Escherichia coli, -14.99%.

As for `CC(C)c1nnc2c(=O)n(CC(=O)Nc3ccc(C#N)cc3)c3ccccc3n12`, the Inhibition in the experiment on Staphylococcus aureus was -0.41%; with Escherichia coli it was -7.65%.

As to `CCCCc1ccc(NC(=O)Cn2c(=O)c3nnc(CCC)n3c3ccccc32)cc1`, the figures for the Inhibition with Staphylococcus aureus and in the experiment on Escherichia coli were 2.94% and -1.42%, respectively.

`COc1ccc(CNC(=O)Cn2nc3c4cc(-c5ccc(Cl)cc5)nn4ccn3c2=O)cc1`: the values for the Inhibition in the experiment with Staphylococcus aureus and in the experiment on Escherichia coli were 6.34% and 4.2%, respectively.

`COc1ccc(C)cc1NC(=O)Cn1nc2cc(C)nc(Nc3ccc(F)cc3)n2c1=O`: the Inhibition in the experiment with Staphylococcus aureus is recorded as -14.69%; in the experiment with Escherichia coli, 2.14%.

As for `O=C(CSc1nnc2c(=O)n(-c3cccc(F)c3)ccn12)N1CCN(c2ccc(F)cc2)CC1`, the Inhibition amounted to 3.76% in the experiment with Staphylococcus aureus and 1.02% in the experiment with Escherichia coli.

For the compound `Cc1ccc2c(c1)N(C(=O)Cn1nc3ccc(Sc4ccccc4)nn3c1=O)CCO2`, the Inhibition with Staphylococcus aureus is recorded as 5.63%; in the experiment on Escherichia coli, 2.06%.

With `COc1ccc(NC(=O)Cn2nc3c(Sc4ccccc4)nccn3c2=O)c(OC)c1`, the figures for the Inhibition with Staphylococcus aureus and with Escherichia coli were -11.13% and -9.08%, respectively.

In the case of `COC(=O)c1ccccc1NC(=O)Cn1nc2c(Oc3ccc(C)cc3)nccn2c1=O`, the Inhibition is -0.21% in the experiment on Staphylococcus aureus and -6.37% with Escherichia coli.

Turning to `Cc1cc2nn(CC(=O)Nc3ccc4c(c3)OCCO4)c(=O)n2c(Nc2ccccc2C)n1`, the Inhibition in the experiment with Staphylococcus aureus was 9.51%; with Escherichia coli it was -1.19%.

Turning to `Cc1nnc2ccc(S(=O)(=O)N(Cc3cccc(F)c3)c3ccc4c(c3)OCO4)cn12`, the Inhibition is -10.23% in the experiment on Staphylococcus aureus and -15.4% with Escherichia coli.

For `CCCCN(CC)c1ccc2nnc(CCc3nc(-c4ccc(Br)cc4)no3)n2n1`, the values for the Inhibition in the experiment with Staphylococcus aureus and with Escherichia coli were 6.29% and -0.23%, respectively.

On to `CC(C)c1ccc(N(Cc2ccc(Cl)cc2)S(=O)(=O)c2cccn3cnnc23)cc1`, for which the Inhibition in the experiment on Staphylococcus aureus is given as 8.06%; in the experiment with Escherichia coli, 3.76%.

Take `Cc1ccc(-n2ccn3c(SCC(=O)c4c[nH]c5ccccc45)nnc3c2=O)cc1C`: the Inhibition with Staphylococcus aureus is listed as 8.58%; in the experiment with Escherichia coli it was 3.16%.

As for `Cc1cc2nn(CC(=O)Nc3cc(F)cc(F)c3)c(=O)n2c(Nc2ccc(F)c(C)c2)n1`, the Inhibition is recorded as 7.29% with Staphylococcus aureus and -2.56% in the experiment on Escherichia coli.

For `Cc1ccc(NC(=O)Cn2nc3c(Oc4ccccc4Cl)nccn3c2=O)cc1F`, the Inhibition with Staphylococcus aureus is 7.48%; with Escherichia coli, -2.62%.

`Cc1ccc(Cn2c(=O)c3ccccc3n3c(=O)n(CC#N)nc23)cc1`: the Inhibition with Staphylococcus aureus is given as 3.14%; with Escherichia coli, -7.28%.

For the compound `Cc1cccc(NC(=O)Cn2nc3c(Sc4ccccc4)nccn3c2=O)c1`, the Inhibition in the experiment with Staphylococcus aureus is -16.15%; with Escherichia coli it was -1.95%.

Turning to `COc1ccc(OC)c(NC(=O)Cn2nc3c(Sc4ccccc4)nc4ccccc4n3c2=O)c1`, the Inhibition in the experiment on Staphylococcus aureus is 6.17%; in the experiment on Escherichia coli it was -0.83%.
